Assay [1] concerns the target Glucocorticoid receptor (Homo sapiens) (UniProt P04150). Put plainly: ATG_GR_TRANS: Attagene TRANS-FACTORIAL HepG2 Assay for human Glucocorticoid Receptor (GR) (AID 2282978; active = hit-call score of the fitted dose curve at least 0.9, where 1 is the maximum;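 note: activators score as hits since higher reporter transcript over DMSO is fitted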). To be noted: HepG2 Attagene TRANS GR reporter, mRNA transcription. A digest of the protocol: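 Readout is reporter transcript from a chimeric GR-Gal4 acting on GAL4-UAS in transfected human HepG2 liver cells after 24 h exposure, quantified by RT-PCR and capillary electrophoresis. Activation fitted upward against DMSO.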

The target in assay [2] is Hepatocyte nuclear factor 4-alpha (Homo sapiens) (UniProt P41235). Put plainly: ATG_HNF4a_TRANS: Attagene TRANS-FACTORIAL HepG2 Assay for human Hepatocyte Nuclear Factor 4 alpha (HNF4a) (AID 2282982; active = hit-call score of the fitted dose curve at least 0.9, where 1 is the maximum). To be noted: HepG2 HNF4a transactivation reporter, mRNA readout. A digest of the protocol: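 Activity of an exogenous HNF4a–Gal4 fusion scored as induced GAL4-UAS reporter transcripts after 24 h chemical exposure of transfected human HepG2 cells. Read-out via RT-PCR with 6-FAM labelling and capillary electrophoresis; rise over DMSO baseline.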
Hepatocyte nuclear factor 4-alpha (Homo sapiens), sequence (P41235 whole entry, looked up, the tested form may be a part): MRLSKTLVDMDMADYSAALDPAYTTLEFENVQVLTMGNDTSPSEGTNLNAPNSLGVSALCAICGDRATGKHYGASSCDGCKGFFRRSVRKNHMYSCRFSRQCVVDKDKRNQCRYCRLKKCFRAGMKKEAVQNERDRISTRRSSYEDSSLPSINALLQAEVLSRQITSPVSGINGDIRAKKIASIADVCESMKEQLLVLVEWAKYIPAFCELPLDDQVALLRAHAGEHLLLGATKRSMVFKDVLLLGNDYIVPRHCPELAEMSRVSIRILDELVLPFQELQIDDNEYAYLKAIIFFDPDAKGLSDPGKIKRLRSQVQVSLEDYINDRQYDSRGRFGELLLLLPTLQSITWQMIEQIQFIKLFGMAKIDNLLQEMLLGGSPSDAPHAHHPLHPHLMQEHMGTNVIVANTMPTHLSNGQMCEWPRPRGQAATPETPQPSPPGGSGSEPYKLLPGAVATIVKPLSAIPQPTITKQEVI

Assay [3] can be described thus: ATG_M_06_TRANS: Attagene TRANS-FACTORIAL HepG2 Assay for M06 Transcription Factor (Internal Marker) (AID 2282983; active = hit-call score of the fitted dose curve at least 0.9, where 1 is the maximum). The note with it: HepG2 Attagene TRANS M06 internal marker reporter. Summed up: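 In this multiplexed HepG2 system, compounds are incubated 24 h with cells carrying GAL4-UAS reporter units. Reporter RNA is amplified and resolved by capillary electrophoresis, and induction is scored against DMSO.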

Assay [4] can be described thus: ATG_M_32_TRANS: Attagene TRANS-FACTORIAL HepG2 Assay for M32 Transcription Factor (Internal Marker) (AID 2282984; active = hit-call score of the fitted dose curve at least 0.9, where 1 is the maximum;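 note: transcript level of a background control reporter unit measured by RT-PCR and capillary electrophoresis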). To be noted: HepG2 Attagene TRANS M32 internal marker reporter. A digest of the protocol: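 Internal background reporter in transfected HepG2: after 24 h chemical exposure, RNA reverse-transcribed, reporter cDNA amplified, fluorescently labelled and HpaI-cut, then sized by capillary electrophoresis. Gain of signal fitted against DMSO control.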

Assay [5] concerns the target Nuclear receptor subfamily 4 group A member 2 (Homo sapiens) (UniProt P43354). Put plainly: ATG_NURR1_TRANS: Attagene TRANS-FACTORIAL HepG2 Assay for human Nuclear Receptor Related Protein 1 (NURR1) (AID 2282985; active = hit-call score of the fitted dose curve at least 0.9, where 1 is the maximum). To be noted: HepG2 Attagene TRANS reporter, mRNA readout. A digest of the protocol: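 Reporter transcript induction, measured by RT-PCR with fluorescent labelling, HpaI digestion and capillary electrophoresis, after 24 hr dosing of human HepG2 cells transiently expressing an exogenous NR-Gal4 fusion with GAL4-UAS-driven reporters; DMSO as baseline.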

The target of assay [6] is Transcriptional activator Myb (Homo sapiens) (UniProt P10242). Kind of assay: ATG_Myb_CIS: Attagene CIS-FACTORIAL HepG2 Assay for human Myeloblastosis (Myb) Proto-Oncogene Transcription Factor (AID 2282986). To be noted: HepG2 Attagene CIS-FACTORIAL Myb reporter transcription; actives raise or lower the signal. A digest of the protocol:
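Reporter mRNA is quantified by RT-PCR and capillary electrophoresis 24 h after dosing HepG2 cells transfected with cis-regulated reporter units, which track endogenous transcription factor activity. Gain and loss of signal are fitted versus DMSO baseline.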

Assay [7] deals with Nuclear respiratory factor 1 (Homo sapiens) (UniProt Q16656). Kind of assay: ATG_NRF1_CIS: Attagene CIS-FACTORIAL HepG2 Assay for human Nuclear Respiratory Factor 1 (NRF1) Orphan Gene (AID 2282987). The note with it: HepG2 NRF1 cis-element reporter, Attagene multiplex; actives raise or lower the signal. Summed up: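 Endogenous NRF1-driven reporter transcription in transfected HepG2 cells after 24 h treatment. Readout: RT-PCR products, 6-FAM labelled and resolved by capillary electrophoresis; changes fitted both directions relative to DMSO.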
Nuclear respiratory factor 1 (Homo sapiens), sequence (Q16656 whole entry, looked up): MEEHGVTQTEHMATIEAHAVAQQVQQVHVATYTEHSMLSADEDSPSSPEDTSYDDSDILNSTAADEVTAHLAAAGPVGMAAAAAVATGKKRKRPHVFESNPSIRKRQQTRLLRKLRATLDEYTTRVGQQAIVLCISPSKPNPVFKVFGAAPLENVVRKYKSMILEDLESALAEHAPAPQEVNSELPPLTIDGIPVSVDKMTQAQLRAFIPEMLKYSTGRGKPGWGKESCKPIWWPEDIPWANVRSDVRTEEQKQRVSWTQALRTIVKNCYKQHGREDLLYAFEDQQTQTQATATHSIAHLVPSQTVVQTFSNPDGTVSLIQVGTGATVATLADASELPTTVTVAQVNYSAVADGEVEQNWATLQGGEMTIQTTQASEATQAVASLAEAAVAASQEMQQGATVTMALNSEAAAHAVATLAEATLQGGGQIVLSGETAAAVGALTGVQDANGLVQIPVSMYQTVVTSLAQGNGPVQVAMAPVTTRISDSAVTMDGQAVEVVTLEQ

Assay [8] in a line: ATG_NFI_CIS: Attagene CIS-FACTORIAL HepG2 Assay for human Nuclear Factor I (NFI) (AID 2282989). To be noted: HepG2 cis-regulatory reporter, NFI response element transcription; actives raise or lower the signal. Summed up: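 After transient transfection of HepG2 with cis-promoter reporter constructs and 24 h dosing, RNA is reverse-transcribed, amplified, 6-FAM end-labelled and HpaI-digested before capillary analysis. Bidirectional curve fitting against DMSO.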

The target of assay [9] is Myc proto-oncogene protein (Homo sapiens) (UniProt P01106). Kind of assay: ATG_Myc_CIS: Attagene CIS-FACTORIAL HepG2 Assay for human Myelocytomatosis (Myc) Proto-Oncogene Transcription Factor (AID 2282990). The note with it: HepG2, Attagene cis-reporter transcription factor activity; actives raise or lower the signal. A digest of the protocol: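 HepG2, transient MRTU transfection (cis promoters, endogenous TFs); 24 h dosing; TriZol RNA → oligo(dT) RT → PCR → 6-FAM primer extension → HpaI cut → CE. Bidirectional fit vs DMSO.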
Myc proto-oncogene protein (Homo sapiens), sequence (P01106 whole entry, looked up): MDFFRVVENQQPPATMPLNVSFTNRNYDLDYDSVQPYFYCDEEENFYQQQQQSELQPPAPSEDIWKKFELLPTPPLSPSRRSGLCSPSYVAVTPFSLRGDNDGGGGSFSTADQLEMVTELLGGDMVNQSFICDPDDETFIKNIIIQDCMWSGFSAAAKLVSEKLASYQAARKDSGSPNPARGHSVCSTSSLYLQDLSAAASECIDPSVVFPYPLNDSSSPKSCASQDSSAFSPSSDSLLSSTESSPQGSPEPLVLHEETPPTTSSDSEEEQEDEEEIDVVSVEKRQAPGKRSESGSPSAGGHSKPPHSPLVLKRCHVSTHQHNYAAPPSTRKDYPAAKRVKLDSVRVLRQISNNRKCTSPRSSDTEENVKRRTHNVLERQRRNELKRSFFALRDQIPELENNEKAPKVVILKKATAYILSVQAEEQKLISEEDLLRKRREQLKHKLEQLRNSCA

The nature of assay [10]: ATG_NF_kB_CIS: Attagene CIS-FACTORIAL HepG2 Assay for human Nuclear Factor Kappa B (NF-kB) (AID 2282991). To be noted: HepG2 Attagene cis-factorial NF-kB reporter mRNA; actives raise or lower the signal. Summed up: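 Readout is reporter transcript level, gain or loss versus DMSO, measured 24 h post-dose via RT-PCR, fluorescent labelling and capillary electrophoresis. Human HepG2 liver cells carried transiently transfected CIS reporter constructs reflecting endogenous factors.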

A short description of assay [11]: ATG_NRF2_ARE_CIS: Attagene CIS-FACTORIAL HepG2 Assay for human Nuclear Factor Erythroid 2 Related Factor 2 (NFR2) response to Antioxidant Response Elements (ARE) (AID 2282992). To be noted: HepG2 Attagene ARE/NRF2 reporter, transcription factor activity; actives raise or lower the signal. Summed up: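 Using transiently transfected HepG2 cells exposed for 24 h, reporter mRNA levels were determined by RT-PCR with fluorescent primer extension and capillary electrophoresis, analysed for gain or loss of signal against DMSO.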

Assay [12] in a line: ATG_Oct_MLP_CIS: Attagene CIS-FACTORIAL HepG2 Assay for human Octamer-Binding Transcription Factor (Oct) (AID 2282993). The note with it: HepG2 Attagene cis-factorial Oct reporter, mRNA; actives raise or lower the signal. Summed up:
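Cells of the HepG2 line express promoter-controlled reporter sequences whose mRNA levels, after 24 h treatment, are measured by RT-PCR and capillary electrophoresis. Increases and decreases are scored relative to DMSO.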

The target of assay [13] is Cellular tumor antigen p53 (Homo sapiens) (UniProt P04637). Put plainly: ATG_p53_CIS: Attagene CIS-FACTORIAL HepG2 Assay for human p53 Transcription Factor (AID 2282994). To be noted: HepG2 p53 cis-element reporter, Attagene mRNA; actives raise or lower the signal. A digest of the protocol: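 In HepG2 cells, reporter transcription units under cis-regulatory promoters were transiently introduced. Following 24 h treatment, RNA was processed to labelled, digested cDNA fragments read by capillary electrophoresis; fitting was bidirectional versus DMSO.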
Cellular tumor antigen p53 (Homo sapiens), sequence (P04637 whole entry, looked up, the tested form may be a part): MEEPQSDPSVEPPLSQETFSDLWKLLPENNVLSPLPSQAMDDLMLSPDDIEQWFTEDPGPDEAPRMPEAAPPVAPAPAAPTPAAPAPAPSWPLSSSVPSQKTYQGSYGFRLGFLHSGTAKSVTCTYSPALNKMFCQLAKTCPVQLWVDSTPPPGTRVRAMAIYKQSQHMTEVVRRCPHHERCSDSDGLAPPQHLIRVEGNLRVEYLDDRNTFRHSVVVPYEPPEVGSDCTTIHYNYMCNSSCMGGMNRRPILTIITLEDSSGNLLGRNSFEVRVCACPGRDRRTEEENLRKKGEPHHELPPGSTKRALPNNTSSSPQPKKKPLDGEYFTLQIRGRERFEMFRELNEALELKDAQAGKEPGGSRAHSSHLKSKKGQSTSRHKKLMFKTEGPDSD

For assay [14], the target named is Bile acid receptor (Homo sapiens) (UniProt Q96RI1). Put plainly: ATG_FXR_TRANS: Attagene TRANS-FACTORIAL HepG2 Assay for Farnesoid X Receptor (FXR) (AID 2282979; active = hit-call score of the fitted dose curve at least 0.9, where 1 is the maximum;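 note: hits raise reporter mRNA above DMSO so AC50 marks FXR activation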). To be noted: HepG2 Attagene TRANS FXR-GAL4 reporter transcription. Summed up: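 HepG2 cells transiently transfected with reporter constructs in which a chimeric FXR-GAL4 protein drives a GAL4-UAS reporter; 24 h compound exposure. Reporter mRNA measured by RT-PCR, FAM labelling, HpaI digestion and capillary electrophoresis; gain-of-signal versus DMSO.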
Bile acid receptor (Homo sapiens), sequence (Q96RI1 whole entry, looked up, the tested form may be a part): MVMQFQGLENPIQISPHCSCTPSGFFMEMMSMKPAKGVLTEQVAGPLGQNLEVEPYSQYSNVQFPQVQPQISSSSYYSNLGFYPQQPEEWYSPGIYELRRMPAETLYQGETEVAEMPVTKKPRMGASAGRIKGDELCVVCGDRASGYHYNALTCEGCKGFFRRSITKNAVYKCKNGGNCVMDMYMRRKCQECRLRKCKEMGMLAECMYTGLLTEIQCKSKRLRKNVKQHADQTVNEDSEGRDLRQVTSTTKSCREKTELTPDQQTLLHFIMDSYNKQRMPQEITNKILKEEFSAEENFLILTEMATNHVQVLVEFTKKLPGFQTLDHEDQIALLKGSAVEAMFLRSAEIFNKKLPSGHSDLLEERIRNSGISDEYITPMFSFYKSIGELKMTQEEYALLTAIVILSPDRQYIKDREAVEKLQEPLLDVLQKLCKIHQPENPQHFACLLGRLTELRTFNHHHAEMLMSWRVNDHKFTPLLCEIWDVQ

The target in assay [15] is Oxysterols receptor LXR-alpha (Homo sapiens) (UniProt Q13133). Put plainly: ATG_LXRa_TRANS: Attagene TRANS-FACTORIAL HepG2 Assay for human Liver X Receptor alpha (LXRa) (AID 2282980; active = hit-call score of the fitted dose curve at least 0.9, where 1 is the maximum). The note with it: HepG2 Attagene TRANS reporter, LXRa transactivation. Summed up: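 HepG2 cells were transiently transfected with multiplexed reporter units driven by chimeric LXRa–GAL4 fusion proteins, then dosed for 24 h. Reporter mRNA was quantified by RT-PCR, fluorescent labelling and capillary electrophoresis; gain of signal fitted against DMSO baseline.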
Oxysterols receptor LXR-alpha (Homo sapiens), sequence (Q13133 whole entry, looked up, the tested form may be a part): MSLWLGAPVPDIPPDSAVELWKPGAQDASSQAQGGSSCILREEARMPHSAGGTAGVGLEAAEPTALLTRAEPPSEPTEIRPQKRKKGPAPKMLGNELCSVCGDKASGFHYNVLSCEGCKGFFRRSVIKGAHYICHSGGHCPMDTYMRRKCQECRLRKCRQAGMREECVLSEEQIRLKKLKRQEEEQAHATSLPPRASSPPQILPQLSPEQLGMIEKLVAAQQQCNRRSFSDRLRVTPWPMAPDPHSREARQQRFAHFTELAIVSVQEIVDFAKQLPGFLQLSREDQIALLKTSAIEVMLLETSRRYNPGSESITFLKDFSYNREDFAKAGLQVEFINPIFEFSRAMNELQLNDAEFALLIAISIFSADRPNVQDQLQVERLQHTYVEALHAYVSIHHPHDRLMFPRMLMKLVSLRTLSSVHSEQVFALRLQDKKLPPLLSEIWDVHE

The nature of assay [16]: BSK_3C_uPAR: BioMAP Diversity Plus: 3C Assay for Urokinase-type plasminogen activator receptor (uPAR) Biomarker Activity (AID 2282998). To be noted: BioMAP 3C HUVEC, uPAR biomarker ELISA; actives raise or lower the signal. Summed up:
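Endothelial primary cells of human umbilical vein origin received test chemical; 24 h later uPAR was assayed by ELISA. Fitting was bidirectional, DMSO as negative control.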
Background: An ELISA detects its analyte on a solid surface through an enzyme-linked reagent.

Assay [17] can be described thus: BSK_3C_VCAM1: BioMAP Diversity Plus: 3C Assay for Vascular cell adhesion molecule 1 (VCAM1) Biomarker Activity (AID 2282999). To be noted: BioMAP 3C HUVEC, VCAM1 ELISA, cytokine-stimulated; actives raise or lower the signal. A digest of the protocol:
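Activity fitted in both directions relative to DMSO, with ELISA measurement of the surface marker on primary HUVEC (3C) at 24 h post-treatment; parallel SRB staining (0.1% SRB, TCA-fixed, 560 nm) flagged overt cytotoxicity.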

Records with an inconclusive call do not appear. The source made the active and inactive calls. Rule for the calls, unless noted: active = hit-call score of the fitted dose curve at least 0.9, where 1 is the maximum; inactive = score below 0.9.

Nuclear receptor subfamily 4 group A member 2 (Homo sapiens), sequence (P43354 whole entry, looked up, the tested form may be a part): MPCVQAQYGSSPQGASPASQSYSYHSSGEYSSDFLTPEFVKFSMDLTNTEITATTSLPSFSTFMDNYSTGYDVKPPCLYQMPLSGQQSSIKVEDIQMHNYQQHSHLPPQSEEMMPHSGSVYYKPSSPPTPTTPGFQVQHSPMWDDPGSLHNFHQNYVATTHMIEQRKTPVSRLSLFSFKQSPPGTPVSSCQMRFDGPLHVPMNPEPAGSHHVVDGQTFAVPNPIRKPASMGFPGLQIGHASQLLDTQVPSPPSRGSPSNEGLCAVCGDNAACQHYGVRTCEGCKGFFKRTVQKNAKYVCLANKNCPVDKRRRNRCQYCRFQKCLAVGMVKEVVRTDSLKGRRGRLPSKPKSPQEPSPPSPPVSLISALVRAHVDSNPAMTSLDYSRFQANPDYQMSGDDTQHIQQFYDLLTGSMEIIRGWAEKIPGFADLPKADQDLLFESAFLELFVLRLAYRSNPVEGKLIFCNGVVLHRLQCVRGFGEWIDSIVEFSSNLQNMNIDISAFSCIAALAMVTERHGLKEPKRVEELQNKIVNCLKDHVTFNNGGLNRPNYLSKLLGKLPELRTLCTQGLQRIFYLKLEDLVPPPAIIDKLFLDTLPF
Transcriptional activator Myb (Homo sapiens), sequence (P10242 whole entry, looked up): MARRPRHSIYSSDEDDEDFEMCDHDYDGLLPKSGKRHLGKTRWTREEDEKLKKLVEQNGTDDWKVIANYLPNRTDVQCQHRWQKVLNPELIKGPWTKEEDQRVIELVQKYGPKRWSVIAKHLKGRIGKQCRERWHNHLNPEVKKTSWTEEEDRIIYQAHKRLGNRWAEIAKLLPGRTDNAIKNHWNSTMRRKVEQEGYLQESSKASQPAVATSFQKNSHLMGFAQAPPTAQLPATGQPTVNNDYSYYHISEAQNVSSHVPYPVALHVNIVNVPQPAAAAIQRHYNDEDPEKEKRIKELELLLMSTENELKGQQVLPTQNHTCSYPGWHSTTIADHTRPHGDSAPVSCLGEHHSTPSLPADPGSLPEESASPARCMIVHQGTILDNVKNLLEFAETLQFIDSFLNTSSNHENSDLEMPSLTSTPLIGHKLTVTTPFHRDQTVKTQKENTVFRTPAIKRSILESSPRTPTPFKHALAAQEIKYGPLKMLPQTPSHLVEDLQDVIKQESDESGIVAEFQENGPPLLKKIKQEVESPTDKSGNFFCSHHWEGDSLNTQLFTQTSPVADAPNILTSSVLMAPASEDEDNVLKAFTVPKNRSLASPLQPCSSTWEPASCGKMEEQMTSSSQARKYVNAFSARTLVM
Glucocorticoid receptor (Homo sapiens), sequence (P04150 whole entry, looked up, the tested form may be a part): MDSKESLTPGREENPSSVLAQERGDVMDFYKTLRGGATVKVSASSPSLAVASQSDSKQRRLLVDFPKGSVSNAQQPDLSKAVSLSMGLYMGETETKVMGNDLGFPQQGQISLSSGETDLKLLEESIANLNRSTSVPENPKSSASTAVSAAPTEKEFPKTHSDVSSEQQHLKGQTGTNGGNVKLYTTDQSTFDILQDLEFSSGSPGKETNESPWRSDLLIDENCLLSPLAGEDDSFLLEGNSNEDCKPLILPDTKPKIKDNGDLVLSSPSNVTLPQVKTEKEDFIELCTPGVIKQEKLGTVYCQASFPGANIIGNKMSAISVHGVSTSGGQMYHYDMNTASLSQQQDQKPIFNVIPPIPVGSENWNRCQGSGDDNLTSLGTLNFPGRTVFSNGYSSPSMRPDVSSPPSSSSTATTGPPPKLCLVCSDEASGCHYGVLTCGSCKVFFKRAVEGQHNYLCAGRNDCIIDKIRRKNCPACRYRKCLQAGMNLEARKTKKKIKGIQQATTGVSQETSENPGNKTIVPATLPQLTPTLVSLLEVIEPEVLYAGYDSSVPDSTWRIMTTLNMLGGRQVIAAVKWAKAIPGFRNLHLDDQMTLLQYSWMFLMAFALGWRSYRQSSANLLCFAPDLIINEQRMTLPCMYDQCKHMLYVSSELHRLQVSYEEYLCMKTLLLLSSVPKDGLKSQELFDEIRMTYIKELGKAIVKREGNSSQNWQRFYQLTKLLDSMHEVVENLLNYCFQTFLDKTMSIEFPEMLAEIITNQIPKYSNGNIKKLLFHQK

A word on the AC50: it is the midpoint of the concentration-response curve, whichever way the signal moves. In the case of `C=C(C)C(=O)OCC1CO1` (configuration not stated), the compound was called inactive in [1], in assay [2], in [3], in assay [4], in assay [5] and in [6]. Further, the result in assay [7], in assay [8], in assay [9], in assay [10], in [12] and in assay [13] was inactive. For the same compound, the AC50 in assay [11] is 42.9 µM (active).
As for `NNC(N)=S`, the call in assay [1], in assay [14], in [3], in assay [6], in assay [7] and in [8] was inactive. Further, the call in assay [9], in assay [10], in [11], in assay [12] and in assay [13] was inactive.
Turning to `Nc1ccc(Sc2ccc(N)cc2)cc1`, the call in [1], in assay [2], in assay [4], in assay [5], in assay [6] and in assay [7] was inactive. The compound was classed as inactive in [8], in [9] and in assay [12]. In [11], the AC50 is 50.4 µM (active).
For `O=c1[nH]c2ccccc2c(=O)o1`, the result in assay [1], in [15], in [3], in assay [5], in assay [6] and in assay [7] was inactive. Further, the compound was classed as inactive in assay [8], in assay [9], in [10], in assay [11], in [12] and in assay [13].
As for `O=C(O)C(Cl)Cl`, the compound was called inactive in assay [1], in [15], in assay [3], in assay [6], in assay [7] and in [8]. The call in assay [9], in assay [11], in assay [12], in assay [16] and in [17] was inactive.

For the origin of these results see PubChem BioAssay (EPA / NIEHS).
